Test results reported in PubChem BioAssay AID1159580 (chemical genetic matrix, 2015).
Several values for one entry are separate records, joined by “and”; a condition that tells them apart may be missing. Equal values may be shown once. Out of some 5,500 compounds screened, about 2,000 (36%) were called active. Inconclusive results (about 18%) are left out. Rule as the data show it: active = normalized growth mostly below about 0.91 (no sharp cut-off); inconclusive = no clear call, values can overlap the other calls; inactive = mostly above about 0.92. This is one part of the list.

Test: chemical genetic growth profiling, strain panel (AID 1159580);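 also: tested at 20 µM; growth read once vehicle control cultures reached saturation at 30 °C; 1 = growth at the plate median or of vehicle wells; lower values mean less growth of the strain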
Details: S. cerevisiae deletion strains, growth OD

Measured: normalized growth

CC(CCC(=O)O)[C@H]1CCC2C3C(C[C@H](O)[C@@]21C)[C@@]1(C)CC[C@@H](O)C[C@H]1C[C@H]3O (some centres not stated)
inactive: locus YAL013W, strain DEP1, stronger effect = lower value 1.01 | locus YAL021C, strain ccr4, stronger effect = lower value 1.08 | locus YAL026C, strain drs2, stronger effect = lower value 1.03 | locus YAL030W, strain snc1, stronger effect = lower value 1.01 | locus YBL061C, strain skt5, stronger effect = lower value 1 | locus YBR009C, strain hhf1, stronger effect = lower value 1.05 | locus YBR021W, strain FUR4, stronger effect = lower value 0.995 | locus YBR023C, strain chs3, stronger effect = lower value 1.01 | locus YBR171W, strain sec66, stronger effect = lower value 1.02 | locus YBR229C, strain ROT2, stronger effect = lower value 1.01 | locus YBR231C, strain swc5, stronger effect = lower value 1 | locus YBR279W, strain paf1, stronger effect = lower value 1.02 | locus YCL011C, strain gbp2, stronger effect = lower value 1.02 | locus YCL016C, strain dcc1, stronger effect = lower value 1 | locus YCL029C, strain bik1, stronger effect = lower value 1.02 | locus YCL061C, strain MRC1, stronger effect = lower value 1.01 | locus YCL069W, strain vba3, stronger effect = lower value 1.02 | locus YCR088W, strain abp1, stronger effect = lower value 1.01 | locus YDL005C, strain med2, stronger effect = lower value 1.01 | locus YDL035C, strain GPR1, stronger effect = lower value 1.03 | locus YDL040C, strain nat1, stronger effect = lower value 1.02 | locus YDL074C, strain BRE1, stronger effect = lower value 1.02 | locus YDL101C, strain DUN1, stronger effect = lower value 1.02 | locus YDL185W, strain tfp1, stronger effect = lower value 1 | locus YDL192W, strain arf1, stronger effect = lower value 1.01 | locus YDR001C, strain nth1, stronger effect = lower value 1.02 | locus YDR069C, strain doa4, stronger effect = lower value 1.02 | locus YDR101C, strain arx1, stronger effect = lower value 0.985 | locus YDR137W, strain rgp1, stronger effect = lower value 0.991 | locus YDR159W, strain sac3, stronger effect = lower value 1.03 | locus YDR162C, strain NBP2, stronger effect = lower value 1.02 | locus YDR195W, strain ref2 1.03 | locus YDR297W, strain sur2, stronger effect = lower value 0.998 | locus YDR318W, strain mcm21, stronger effect = lower value 1.01 | locus YDR334W, strain swr1, stronger effect = lower value 1.03 | locus YDR335W, strain msn5, stronger effect = lower value 0.986 | locus YDR388W, stronger effect = lower value 1 | locus YDR392W, strain spt3, stronger effect = lower value 0.958 | locus YDR502C, strain sam2, stronger effect = lower value 1.01 | locus YEL003W, strain gim4, stronger effect = lower value 1.02 | locus YEL037C, strain rad23, stronger effect = lower value 1.03 | locus YEL061C, strain CIN8 (second series), stronger effect = lower value 1.02 | locus YEL061C, strain CIN8, stronger effect = lower value 1.03 | locus YER015W, strain faa2, stronger effect = lower value 0.982 | locus YER016W, strain bim1, stronger effect = lower value 0.99 | locus YER110C, stronger effect = lower value 1 | locus YER111C, strain swi4, stronger effect = lower value 1.03 | locus YER155C, strain BEM2 (second series), stronger effect = lower value 1.02 | locus YER155C, strain BEM2, stronger effect = lower value 1.01 | locus YER167W, strain BCK2, stronger effect = lower value 1.02 | locus YFR010W, strain ubp6, stronger effect = lower value 1.03 | locus YGL078C, strain dbp3, stronger effect = lower value 1.01 | locus YGL086W, strain mad1, stronger effect = lower value 1 | locus YGL167C, strain pmr1, stronger effect = lower value 0.995 | locus YGL173C, strain kem1, stronger effect = lower value 1.04 | locus YGL227W, strain vid30, stronger effect = lower value 1.01 | locus YGL240W, strain doc1, stronger effect = lower value 1.01 | locus YGL248W, strain PDE1, stronger effect = lower value 1.02 | locus YGL253W, strain hxk2, stronger effect = lower value 1.02 | locus YGR135W, strain pre9, stronger effect = lower value 0.993 | locus YGR252W, strain gcn5, stronger effect = lower value 0.965 | locus YHR013C, strain ard1, stronger effect = lower value 1.03 | locus YHR027C, strain rpn1, stronger effect = lower value 0.994 | locus YHR030C, strain SLT2, stronger effect = lower value 1.01 and 0.992 | locus YHR079C, strain IRE1 (second series), stronger effect = lower value 1 | locus YHR079C, strain IRE1, stronger effect = lower value 0.975 | locus YHR094C, strain hxt1, stronger effect = lower value 1 | locus YHR129C, strain ARP1, stronger effect = lower value 1.02 | locus YHR142W, strain chs7, stronger effect = lower value 1.05 | locus YHR200W, strain rpn10, stronger effect = lower value 0.994 | locus YIL066C, strain RNR3, stronger effect = lower value 1 | locus YIL073C, strain SPO22, stronger effect = lower value 1 | locus YIL125W, strain kgd1, stronger effect = lower value 1.01 | locus YIR030C, strain dcg1, stronger effect = lower value 1 | locus YJL092W, strain hpr5, stronger effect = lower value 1.01 | locus YJL095W, strain BCK1 (second series), stronger effect = lower value 1.01 | locus YJL095W, strain BCK1, stronger effect = lower value 1.02 and 0.977 | locus YJL115W, strain asf1, stronger effect = lower value 1.03 | locus YJL129C, strain trk1, stronger effect = lower value 1.05 | locus YJL134W, strain LCB3, stronger effect = lower value 1.01 | locus YJL154C, strain vps35, stronger effect = lower value 1.02 | locus YJL164C, strain tpk1, stronger effect = lower value 1.06 | locus YJL166W, strain qcr8, stronger effect = lower value 1.03 | locus YJL168C, strain set2, stronger effect = lower value 1.01 | locus YJL187C, strain SWE1 (second series), stronger effect = lower value 1.01 | locus YJL187C, strain SWE1, stronger effect = lower value 1.01 | locus YJR043C, strain POL32, stronger effect = lower value 0.994 | locus YJR066W, strain TOR1, stronger effect = lower value 0.93 | locus YKL009W, strain mrt4, stronger effect = lower value 0.959 | locus YKL068W, stronger effect = lower value 1.02 | locus YKL085W, strain MDH1 (second series), stronger effect = lower value 1 | locus YKL085W, strain MDH1, stronger effect = lower value 1 | locus YKL160W, strain elf1, stronger effect = lower value 0.995 | locus YKR001C, strain vps1, stronger effect = lower value 1.01 | locus YKR026C, strain gcn3, stronger effect = lower value 1.02 | locus YKR091W, strain srl3, stronger effect = lower value 1.02 | locus YLL001W, strain dnm1, stronger effect = lower value 0.989 | locus YLL026W, stronger effect = lower value 1.01 | locus YLL041C, strain sdh2, stronger effect = lower value 1.02 | locus YLR027C, strain aat2, stronger effect = lower value 1.02 | locus YLR039C, strain RIC1, stronger effect = lower value 1.09 | locus YLR058C, strain SHM2, stronger effect = lower value 1.02 | locus YLR102C, strain apc9, stronger effect = lower value 0.998 | locus YLR113W, strain HOG1, stronger effect = lower value 0.983 | locus YLR221C, strain rsa3, stronger effect = lower value 1.01 | locus YLR258W, strain gsy2, stronger effect = lower value 1.04 | locus YLR262C, strain YPT6 (second series), stronger effect = lower value 1.05 | locus YLR262C, strain YPT6, stronger effect = lower value 1.11 | locus YLR268W, strain sec22, stronger effect = lower value 0.986 | locus YLR320W, strain mms22, stronger effect = lower value 1.03 | locus YLR330W, strain CHS5, stronger effect = lower value 1.01 | locus YLR342W, strain FKS1 (second series), stronger effect = lower value 1.01 | locus YLR342W, strain FKS1, stronger effect = lower value 1 | locus YLR357W, strain rsc2, stronger effect = lower value 1.01 | locus YLR370C, strain arc18, stronger effect = lower value 0.999 | locus YLR371W, strain rom2, stronger effect = lower value 1 | locus YLR384C, strain iki3, stronger effect = lower value 0.991 | locus YLR418C, strain cdc73, stronger effect = lower value 0.994 | locus YML016C, strain PPZ1, stronger effect = lower value 1.03 | locus YML032C, strain rad52, stronger effect = lower value 0.995 | locus YML120C, strain ndi1, stronger effect = lower value 0.998 | locus YML124C, strain tub3, stronger effect = lower value 1.01 | locus YMR058W, strain fet3, stronger effect = lower value 1.03 | locus YMR078C, strain ctf18, stronger effect = lower value 1 | locus YMR125W, strain sto1, stronger effect = lower value 1.02 | locus YMR129W, stronger effect = lower value 0.991 | locus YMR205C, strain PFK2, stronger effect = lower value 1.02 | locus YMR223W, strain ubp8, stronger effect = lower value 1.02 | locus YMR231W, strain pep5, stronger effect = lower value 1.02 | locus YMR307W, strain GAS1, stronger effect = lower value 0.983 | locus YNL067W, strain RPL9B, stronger effect = lower value 1.02 | locus YNL071W, strain lat1, stronger effect = lower value 1.03 | locus YNL128W, strain TEP1, stronger effect = lower value 1.02 | locus YNL183C, strain NPR1, stronger effect = lower value 0.925 | locus YNL209W, strain ssb2, stronger effect = lower value 0.993 | locus YNL233W, strain BNI4, stronger effect = lower value 1.01 | locus YNL248C, strain rpa49, stronger effect = lower value 1.02 | locus YNL250W, strain rad50, stronger effect = lower value 1.01 | locus YNL271C, strain bni1, stronger effect = lower value 1 | locus YNL298W, strain CLA4, stronger effect = lower value 0.999 | locus YNL307C, strain MCK1, stronger effect = lower value 1 | locus YNL322C, strain KRE1 (second series), stronger effect = lower value 1.01 | locus YNR049C, strain mso1, stronger effect = lower value 0.986 | locus YNR052C, strain pop2, stronger effect = lower value 1.03 | locus YOL006C, strain TOP1, stronger effect = lower value 1.07 | locus YOL012C, strain htz1 1.17 | locus YOL147C, strain pex11, stronger effect = lower value 1.01 | locus YOR001W, strain rrp6, stronger effect = lower value 1.02 | locus YOR061W, strain CKA2, stronger effect = lower value 1.02 | locus YOR069W, strain VPS5, stronger effect = lower value 1.02 | locus YOR070C, strain gyp1, stronger effect = lower value 1 | locus YOR080W, strain dia2, stronger effect = lower value 1.01 | locus YOR083W, strain WHI5, stronger effect = lower value 1.01 | locus YOR106W, strain vam3, stronger effect = lower value 1.07 | locus YOR136W, strain idh2, stronger effect = lower value 1.01 | locus YOR144C, strain elg1, stronger effect = lower value 1 | locus YOR184W, strain ser1, stronger effect = lower value 1 | locus YOR231W, strain MKK1, stronger effect = lower value 0.981 | locus YOR265W, strain rbl2, stronger effect = lower value 1 | locus YOR270C, strain vph1, stronger effect = lower value 1.11 | locus YOR290C, strain snf2, stronger effect = lower value 0.982 | locus YOR316C, strain cot1, stronger effect = lower value 1 | locus YPL051W, strain arl3, stronger effect = lower value 1.01 | locus YPL078C, strain atp4, stronger effect = lower value 1.03 | locus YPL106C, strain sse1, stronger effect = lower value 1.01 | locus YPL240C, strain hsp82, stronger effect = lower value 0.996 | locus YPL256C, strain CLN2, stronger effect = lower value 0.957 | locus YPR119W, strain clb2, stronger effect = lower value 1 | locus YPR141C, strain kar3, stronger effect = lower value 1.01 | locus YPR163C, strain tif3, stronger effect = lower value 0.992 | locus YPR167C, strain met16, stronger effect = lower value 1.03 | strain wtn01, stronger effect = lower value 0.993
